# Pf Dd2 growth = inhibitors of Plasmodium falciparum Dd2 growth | P. falciparum Dd2 growth, SYBR Green, 72 h | Potency, µM (highest dose often 28.9 µM), without a hit: at the top dose activity, negative = inhibition, hits mostly inhibitors | actives 4.3% (n = 120,000); active = well fitted inhibition curve with a large enough effect;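 also: plate controls were DMSO vehicle for no effect and reference drug for full effect; nearly all actives have a fitted effect of over 65% in size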
#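 Infected erythrocytes (Dd2, 0.3% parasitemia, 2.5% hematocrit final) are added to compound in RPMI-1640/Albumax II medium, grown 72 h at 37C in low oxygen, then lysed with saponin/Triton-X containing SYBR Green and read by fluorescence.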
# * = called active by the depositor; i = inactive; [ ] = dose if it differs, or a comment. Shown is part of a subset that was picked to be rich in hits. Potency is read from the fitted curve at half-maximal effect.
SMILES,Pf Dd2 growth
O=C(COc1cccc(-c2nnc3n2CCCC3)c1)N1CCN(c2ccccc2F)CC1,5µM*
CCN1CC(C(=O)N2CCN(Cc3cccc(F)c3)C(=O)C2)CC1=O (stereo not drawn),-2%
COc1ccc(NC(=O)c2cn(CC(C)C)c(=O)c3cc(OC)c(OC)cc23)cc1Cl,11µM*
COc1cccc(-c2cc(-c3c(C)noc3C)c3cncn3c2)c1,5.6µM*
COC(=O)CNC(=O)c1nc(-c2ccsc2)c2cnccn12,-8%[44.1 µM]
COc1ccc(CN2COc3ccc4c(C)cc(=O)oc4c3C2)cc1,10µM*
CN1CCN([C@@H]2[C@H](O)[C@H](CO)O[C@@H]2CNC(=O)c2ccco2)CC1,-11%[44.1 µM]
Cc1ccc(NC(=O)C(=O)NCC(c2cccnc2)N2CCOCC2)cc1Cl (stereo not drawn),-12%
O=C(c1ccc(Br)s1)N(Cc1cccnc1)c1nc2ccc(F)cc2s1,2.5µM*
CSc1cccc(NC(=O)CCn2ccn3nc4c(c3c2=O)CCCC4)c1,25%
CC(C)NC(=O)N1CC2ON=C(C(=O)N3CCOCC3)C2C1 (stereo not drawn),18%
CN(C)C(=O)C1CN(C(=O)c2ccc3c(c2)OCO3)CC12CCOCC2 (stereo not drawn),2%
Cc1ccc(C#N)c(=O)n1CC(=O)Nc1ccccc1C(F)(F)F,9%
CCOc1ccc(/C=C/C(=O)Nc2sc3c(c2C(=O)OC)CCC3)cc1,16%
COCCNC(=O)C(=O)NCC(c1cccnc1)N1CCN(c2ccccc2OC)CC1 (stereo not drawn),-13%
COc1ccc(CN2Cc3cc(NC(=O)Cc4cccs4)ccc3OC(C)C2=O)cc1 (stereo not drawn),-5%
O=C(c1cc2ccc3cccnc3c2[nH]1)N1CCN(c2cccc(Cl)c2)CC1,i
CCOc1ccc(-c2nc(C3CC(=O)N(c4ccc(F)c(Cl)c4)C3)no2)cc1OCC (stereo not drawn),18%
Cc1nc(CCNc2nc(-c3ccccn3)nc3c2c(C)nn3C)no1,i
O=c1[nH]c(N2CCOCC2)nc2c1CCN(Cc1ccc(F)cc1)CC2,23%[5.79 µM]
CC(C)Cc1nc2nccc(-c3ccccc3)n2n1,-15%
O=C(O)CCCC(=O)N1Cc2ccccc2CC2(CCCN(CC3CCCCC3)C2)C1 (stereo not drawn),6%
CC(C)C1=NOC2(CCN(Cc3cccc4ccccc34)CC2)C1,-20%[44.1 µM]
CN1CC2(CCN(C(=O)c3cc(-n4cccn4)ccc3Cl)CC2)OC1=O,13%
Cc1ccc(-c2nc(C(=O)N3CCN(c4ccc(C)cc4)CC3)no2)cc1,9%
SMILES,Pf Dd2 growth
CCc1ccccc1S(=O)(=O)N1CCC(N(C(=O)COC)C2CCOCC2)CC1,-20%
O=C(c1ccc2c(c1)N(Cc1ccccc1)C(=O)c1ccccc1S2(=O)=O)N1CCc2ccccc21,11µM*
CCN(Cc1ccccc1)S(=O)(=O)c1ccc2[nH]c3c(c2c1)CCCCC3,13µM*
CCc1ccc(NC(=O)NCC2CCOCC2)cc1,4%
CCc1cccc(NC(=O)c2cc3c(=O)oc4ccc(C)cc4c3s2)c1,68%
Cc1ccc(S(=O)(=O)c2nnn3c2nc(N2CCCC2)c2sccc23)cc1C,-5%
COCCN1C(=O)c2ccccc2C(C(=O)Nc2nc3ccccc3s2)C12CCCC2 (stereo not drawn),6.3µM*
CCCOc1ccc(/C=C/C(=O)Nc2sc3c(c2C(=O)OCC)CCC(C)C3)cc1OC (stereo not drawn),43%
O=C(NC1CC1)[C@@H]1CN(Cc2cc(F)c(F)cc2F)C[C@H]1CO,-22%
CCc1ccccc1Nc1sc(C(=O)c2cccc(OC)c2)c(N)c1S(=O)(=O)c1ccccc1,11µM*
COc1ccc(-c2cc(C[C@@H]3CC[C@H](O)[C@@H](CN(Cc4ccccc4OC)Cc4ccccc4OC)O3)no2)cc1,-19%
CC(C)(C)c1ccc(C(=O)Nc2ccc(C(O)[C@H]3COCC(=O)N3)cc2)cc1 (stereo partly drawn),10µM*
CN1CCN(Cc2nc(C3(O)CCN(C4CCCC4)CC3)cs2)CC1,4%[44.1 µM]
Cn1nc(C2CCN(S(=O)(=O)c3ccc4c(c3)CCCC4)CC2)n(C2CCCC2)c1=O,-9%
O=C(c1ccc(C(F)(F)F)cc1)N1CCC(c2nn(-c3ccc(F)cc3)c(=O)[nH]2)CC1,i
O=C(c1cc2ccc3cccnc3c2[nH]1)N1CCN(c2ccc(Cl)cc2)CC1,-22%
COc1ccc2c(CNCCc3cccs3)c(C(=O)O)n(Cc3cccc(F)c3)c2c1,i
CN(C)c1ncnc2sc3c(c12)CCN(Cc1ccc2cc[nH]c2c1)C3,1.3µM*
CC(C)NC(=O)C[C@@H]1c2nc(NC(=O)C3CCCCC3)sc2C[C@@H]2[C@](C)(CO)[C@H](O)CC[C@]21C,10µM*
Cn1cccc1C(=O)NC1CCc2nn(C)c(=O)n2CC1 (stereo not drawn),26%
CC(=O)c1cc2c(cc1N/C(=N/S(=O)(=O)c1ccc(C)cc1)c1ccccc1)OCO2,-24%
COc1ccc(C(=O)Nc2ccc(-c3noc([C@@H]4CCCN4Cc4c[nH]c5ccccc45)n3)cn2)cc1,7.9µM*
Cc1nn(C)c2ncc(C(=O)O)c(NC3CC(c4cc(=O)[nH]cn4)C3)c12 (stereo not drawn),3%
O=C(Cc1cccc(F)c1)N1CC2CC(C1)[C@H]1CCCC(=O)N1C2 (stereo partly drawn),-5%
Cc1nn2c(c1-c1ccccc1-c1ccccc1)N(C(=O)c1cccnc1)CCC2,i
SMILES,Pf Dd2 growth
COc1ccccc1C(=O)N1C[C@@H]2CCCN3CCC[C@@H]([C@H]23)[C@H]1CCCC(=O)N1CCOCC1,13%
CN1C(=O)CC[C@]2(C(=O)NCc3ccccc3Cl)CCCC[C@@H]12,1%
CN1CCN(c2ccc3nnc(-c4cc(C(=O)Nc5cccc(Cl)c5)ccn4)n3n2)CC1,i
CC(Oc1ccc2ccccc2c1)C(=O)N1CCCOCC1 (stereo not drawn),-15%
O=c1c2c(CO)c(-c3ccccc3)nn2ccn1CCc1ccccc1,-13%
O=C(c1ccccc1F)N1CCC2(CC1)Cc1ccccc1NC2=O,7%
CN1CCCCC12Cc1ccccc1CN(C(=O)CCCC(=O)O)C2 (stereo not drawn),22%
CCN1c2cc(C(=O)Nc3cc(OC)ccc3OC)ccc2C(=O)N2CCCCCC21 (stereo not drawn),-7%
CCO[C@H]1CN(Cc2cnc(-c3ccccc3C)s2)C[C@@H]1O,-17%
Cc1nc(N2CCC(NC(=O)Cc3cccc(F)c3)CC2)cc(C(F)(F)F)n1,-1%
COc1ccc(N2CCN(C(=O)c3c(C)nn(-c4ccc(F)cc4)c3-n3cccc3)CC2)cc1,10%
Cc1ccc(C)c(NC(=O)c2nc(S(C)(=O)=O)ncc2N(Cc2ccc(C(C)(C)C)cc2)Cc2ccco2)c1,2.5µM*
CCn1ncc(CN(C)C(=O)c2c(C)oc3c2CN(Cc2ccc(OC)cc2)CC3)c1C,11µM*
CC(C)NC(=O)C1c2ccccc2C(=O)N(Cc2ccco2)C12CCCC2 (stereo not drawn),-21%
Cc1ccc2c(CC(=O)N3CCOc4ccc(CN5CCOCC5)cc4C3)cc(=O)oc2c1,i
COc1cccc(C(=O)NC[C@@H]2CC[C@H]3C[C@@H]2C3(C)C)c1,11µM*
O=C(NC[C@H]1OC[C@@H](NC2CCCC2)[C@@H]1O)Nc1ccccc1,-10%[44.1 µM]
